For 44 molecules, Potency results are on record in PubChem BioAssay (Tox21).

Structures are written as SMILES. Inconclusive results are not listed. A call without a number means that no potency is given here. The source made the active and inactive calls. Calls follow the shape of the full dose curve.

The assay has as its target Beta-2 adrenergic receptor (Homo sapiens) (UniProt P07550). Description: Adrenergic beta2 receptor (ADRB2) small molecule agonists, cell-based qHTS assay (AID 1963593). The following applies: CHO-ADRB2 cells, cAMP HTRF, 30 min; series mostly up to 42.5 µM. In short, it runs like this:
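CHO cells stably over-expressing ADRB2 were plated overnight at 37C, then dosed with compounds plus a stimulation mix containing 100uM IBMX and 25uM Ro-20-1724 for 0.5hr at room temperature. cAMP was measured by HTRF competition, 1hr.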
Potency is read from the fitted curve at half-maximal effect.

Beta-2 adrenergic receptor (Homo sapiens), sequence (P07550 whole entry, looked up): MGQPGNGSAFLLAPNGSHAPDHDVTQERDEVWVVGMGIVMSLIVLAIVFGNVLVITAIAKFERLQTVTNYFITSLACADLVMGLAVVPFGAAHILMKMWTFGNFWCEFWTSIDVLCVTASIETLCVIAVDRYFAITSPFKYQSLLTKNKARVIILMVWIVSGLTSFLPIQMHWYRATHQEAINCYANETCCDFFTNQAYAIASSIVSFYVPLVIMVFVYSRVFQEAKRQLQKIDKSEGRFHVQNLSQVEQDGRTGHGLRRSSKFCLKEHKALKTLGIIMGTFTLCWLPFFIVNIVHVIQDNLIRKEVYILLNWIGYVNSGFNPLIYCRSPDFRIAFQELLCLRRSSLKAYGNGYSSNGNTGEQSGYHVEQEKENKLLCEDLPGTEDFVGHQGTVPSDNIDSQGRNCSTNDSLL

As to `N=C(N)c1ccc(OCCCOc2ccc(C(=N)N)cc2)cc1`, the Potency result is “inactive”.
The same measure for `CCCCCCCCCCCCS(=O)(=O)Cl`: “inactive”; for `CN1CCN(c2c(F)cc3c(=O)c(C(=O)O)cn4c3c2SCC4)CC1`: “inactive”; for `CCCCCCCCCCCCCCNCCO`: “inactive”.
Turning to `Cc1c(Cl)cccc1Nc1ccccc1C(=O)O`, the Potency result is “inactive”.
The same measure for `CC(C)=NNC(N)=S`: “inactive”; for `O=C(CO)[C@@H](O)[C@H](O)[C@@H](O)CO`: “inactive”.
On to `CCOC(=O)C(=O)c1csc(NC=O)n1`, for which the Potency result is “inactive”.
The same measure for `CCCCCCCCCCCCOC(=O)c1ccc(O)cc1`: “inactive”; for `CCN(CC)CC(=O)Nc1c(C)cccc1C(=O)OC`: “inactive”; for `Nc1cnn([C@@H]2O[C@H](CO)[C@@H](O)[C@H]2O)c(=O)n1`: “inactive”.
On to `O=C=NCc1cccc(CN=C=O)c1`, for which the Potency entry is “inactive”.
With `NC(=O)C(=O)N/N=C/c1ccc([N+](=O)[O-])o1`, the Potency entry was “inactive”.
The same measure for `C[C@@H]1CN(CCCn2c3ccccc3c3ccccc32)C[C@H](C)N1`: “inactive”; for `Cc1ccc2cccnc2c1`: “inactive”.
Turning to `CCCCN(CCCC)C(=O)N(CCCC)CCCC`, the Potency result is “inactive”.
`CCOC(=O)[C@H](O)[C@@H](O)C(=O)OCC`: the Potency result is “inactive”.
The same measure for `Nc1cc(C(F)(F)F)ccc1S`: “inactive”; for `O=NN(CCCl)C(=O)NC1CCCCC1`: “inactive”; for `O=Cc1cccc(Br)c1`: “inactive”.
The value for `CC(=O)Nc1ccc(N)cc1` was “inactive”.
In the case of `NCCOCCOCCN`, the Potency entry was “inactive”.
Consider `CCCCCCC(CO)CCCC` (centres undefined), for which the Potency result is “inactive”.
The value for `Cc1ccsc1/C=C/C1=NCCCN1C` was “inactive”.
The same measure for `CCCCOc1ccc(C(=O)CCN2CCCCC2)cc1`: 13.3 µM (active); for `CCNC(=O)NCCCOc1cccc(CN2CCCCC2)c1`: “inactive”; for `C[C@@H]1C[C@H]2[C@@H]3CCC4=CC(=O)C=C[C@]4(C)[C@@]3(F)[C@@H](O)C[C@]2(C)[C@H]1C(=O)CO`: “inactive”.
The same measure for `CCC1C(=O)OCC1Cc1cncn1C` (centres undefined): “inactive”; for `CCCCOCCOC(=O)COc1ccc(Cl)cc1Cl`: “inactive”.
With `CC(C)C(=O)OC/C=C/c1ccccc1`, the Potency entry is “inactive”.
The same measure for `C/C=C/C=C/COC(=O)C(C)C`: “inactive”.
Consider `O=C1c2ccccc2C(=O)C1c1ccccc1`, for which the Potency entry was “inactive”.
Turning to `CC(=O)c1c(C)cc(C(C)(C)C)cc1C`, the Potency entry was “inactive”.
On to `CCCCCCCCCCC(=O)O`, for which the Potency result is “inactive”.
The value for `O=C(OCCN1CCOCC1)c1cccnc1Nc1cccc(C(F)(F)F)c1` was “inactive”; that for `CCCNC(C)C(=O)Nc1ccccc1C` (centres undefined) was “inactive”.
The value for `COc1cccc(O)c1` was “inactive”.
The same measure for `COCCCCCCCCOCCC[Si](C)(O[Si](C)(C)C)O[Si](C)(C)C`: “inactive”; for `C/C(=N\O)c1ccc(OCC(=O)N2CCCCC2)cc1`: “inactive”; for `C=CCn1c(=O)n(CC=C)c(=O)n(CC=C)c1=O`: “inactive”.
In the case of `O=C(NS(=O)(=O)/C=C/c1ccccc1)c1ccc(F)cc1Cl`, the Potency entry is “inactive”.
Consider `C=COCC(C)C`, for which the Potency entry was “inactive”.
`CCOc1cc(OCC)c(C(C)=O)cc1OCC`: the Potency result is “inactive”.
In the case of `O=C(c1ccc(O)cc1)c1ccc(O)cc1`, the Potency result is “inactive”.
